# In PubChem BioAssay (NCATS):
# Inconclusive results are not listed. A call without a number means that no potency is given here. Activity calls are given as the source filed them. The call rests on the fitted dose curve; in most records, active means well fitted cell-killing curve with a large enough effect; inconclusive means small, poorly fitted or top-dose-only effect, or effect the other way; inactive means no such curve, though single readings can be large or run the other way.
# Assay: Quantitative High-Throughput drug screen in 47 multiple myeloma cell lines against the NCATS MIPE library collection: OPM2_DSMZ cell viability assay (AID 1919872); further: nearly all actives have a fitted effect of over 30% in size
# Conditions: OPM2 myeloma viability, CellTiter-Glo ATP luminescence, 48 h; series mostly up to 45.8 µM
# Description: PI: Beverly A. Mock Ph.D.
# Laboratory of Cancer Biology and Genetics,
# Center for Cancer Research, National Cancer Institute,
# National Institute of Health, Bethesda, Maryland
# Drug resistance and disease progression are common in multiple myeloma (MM) patients, underscoring the need for new therapeutic combinations. […] We hypothesized that effective combinations would reduce MYC expression and enhance p16 activity. […] These preclinical data identify potentially useful drug combinations for evaluation in drug-resistant MM and reveal potential mechanisms of combined drug sensitivity.
# Described herein is the primary MIPE qHTS used to cherrypick compounds. Validated compounds were then further tested for potential synergistic activiy.
# [1] Peat TJ, Gaikwad SM, Dubois W, Gyabaah-Kessie N, Zhang S, Gorjifard S, Phyo Z, Andres M, Hughitt VK, Simpson RM, Miller MA, Girvin AT, Taylor A, Williams D, D'Antonio N, Zhang Y, Rajagopalan A, Flietner E, Wilson K, Zhang X, Shinn P, Klumpp-Thomas C, McKnight C, Itkin Z, Chen L, Kazandijian D, Zhang J, Michalowski AM, Simmons JK, Keats J, Thomas CJ, Mock BA. Drug combinations identified by high-throughput screening promote cell cycle transition and upregulate Smad pathways in myeloma. Cancer Lett. 2023 Aug 1;568:216284. doi: 10.1016/j.canlet.2023.216284. Epub 2023 Jun 24. PMID: 37356470; PMCID: PMC10408729.
# SEQUENCE No. (e.g., 1, 2, 3, etc.); […] (e.g., Cells, Incubation, Reagent, etc.); VALUE and DESCRIPTION.
# 1; Cells; 5 uL; white, solid bottom 1536-well Greiner assay plate.
# 2; Compounds; 23 nL; Kalypsis pin tool (Wako USA) equipped with a 1536-well pin head to transfer to the assay plates.
# 3; Incubation; 48 hours; 37C incubation.
# 4; Reagent;5uL; CellTiter Glo (Promega).
# 5; Detector; 425V; Luminescence; Viewlux PerkinElmer.
# NOTES (numbers refer to Sequence numbers above)
# 1. The cell-based screening methods employed in this study were like those previously published. Briefly, the corresponding myeloma cell lines were screened in 1,536-well plates with 500 cells, 5-uL per well for inhibition of cell viability (assessed by measuring ATP levels with CellTiterGlo).
# 2. NCATS MIPE 4.0 library of approved and investigational drugs were added using the Kalypsis pin tool. Wells treated with DMSO only for 100% viability and media only wells for 0% viability were used as controls.
# 3. The assay plates were covered and incubated for 48 hours in a 37C, 5% CO2 incubator with controlled humidity.
# 4. After 48 hours, CellTilter-GloTM luminescent substrate mix (Promega) reagent was added to the assay plate and plates we incubated for 5 min at room temperature.
# 5. Signal was measured as median relative luminescence units on a ViewLux (PerkinElmer) multiplate reader.
# [1] Heske CM, Davis MI, Baumgart JT, Wilson K, Gormally MV, Chen L, Zhang X, Ceribelli M, Duveau DY, Guha R, Ferrer M, Arnaldez FI, Ji J, Tran HL, Zhang Y, Mendoza A, Helman LJ, Thomas CJ. Matrix Screen Identifies Synergistic Combination of PARP Inhibitors and Nicotinamide Phosphoribosyltransferase (NAMPT) Inhibitors in Ewing Sarcoma. Clin Cancer Res. 2017 Dec 1;23(23):7301-7311. doi: 10.1158/1078-0432.CCR-17-1121. Epub 2017 Sep 12. PMID: 28899971; PMCID: PMC6636827.
# Potency means the concentration at half of the fitted maximal effect.
row,Compound,Potency
1,NC12CC3CC(CC(C3)C1)C2,inactive
2,CN(C)CCC=C1c2ccccc2C=Cc2ccccc21,inactive
3,NC(=O)OCC(COC(N)=O)c1ccccc1,inactive
4,CCc1cccc2c3c([nH]c12)C(CC)(CC(=O)O)OCC3 (stereo not given),inactive
5,O=C1N(c2ccccc2)c2ccccc2C1(Cc1ccncc1)Cc1ccncc1,inactive
6,CC1COc2c(N3CCN(C)CC3)c(F)cc3c(=O)c(C(=O)O)cn1c23 (stereo not given),inactive
7,O=C(C1CCCCC1)N1CC(=O)N2CCc3ccccc3C2C1 (stereo not given),inactive
8,CC(C(=O)O)c1cccc(C(=O)c2ccccc2)c1 (stereo not given),inactive
9,COc1ccccc1OCC(O)CN1CCN(CC(=O)Nc2c(C)cccc2C)CC1 (stereo not given),inactive
10,CC[C@@]1(O)C(=O)OCc2c1cc1n(c2=O)Cc2cc3c(CN(C)C)c(O)ccc3nc2-1,16.6 µM (active)
11,CN(C)CCOC(c1ccccc1)c1ccccc1,inactive
12,CC(C)(Oc1ccc(C2CC2(Cl)Cl)cc1)C(=O)O (stereo not given),inactive
13,O=C(c1ccc(F)cc1)C1CCN(CCn2c(=O)[nH]c3ccccc3c2=O)CC1,inactive
14,COc1nc(C)nc(Cl)c1NC1=NCCN1,inactive
15,CC12CC3CC(C)(C1)CC(N)(C3)C2,inactive
16,CC(C)Cc1ccc(C(C)C(=O)O)cc1 (stereo not given),inactive
17,CC(C)(C)C(=O)Oc1ccc(S(=O)(=O)Nc2ccccc2C(=O)NCC(=O)O)cc1,inactive
18,COc1cc2c(c(OC)c1OC)-c1ccc(OC)c(=O)cc1[C@@H](NC(C)=O)CC2,inactive
19,CN1C2CCC1CC(OC(=O)C(CO)c1ccccc1)C2 (stereo not given),inactive
20,CCN1CCCC1CNC(=O)c1cc(S(=O)(=O)CC)c(N)cc1OC (stereo not given),inactive

row,Compound,Potency
1,Cn1c(=O)c2c(ncn2C)n(C)c1=O,inactive
2,O=C(Nc1ccc([N+](=O)[O-])cc1Cl)c1cc(Cl)ccc1O,1.32 µM (active)
3,CC1(CN2CCC(n3c(=O)[nH]c4ccccc43)CC2)OCc2ccccc2-n2cccc21 (stereo not given),inactive
4,CC(=O)OCC(CCn1cnc2cnc(N)nc21)COC(C)=O,inactive
5,CN1CCN(C2=Nc3cc(Cl)ccc3Nc3ccccc32)CC1,inactive
6,C[C@](N)(Cc1ccc(O)c(O)c1)C(=O)O,7.43 µM (active)
7,Cc1ccccc1N1C(=O)c2cc(S(N)(=O)=O)c(Cl)cc2NC1C (stereo not given),inactive
8,CC(COc1ccccc1)N(CCCl)Cc1ccccc1 (stereo not given),inactive
9,COc1cc2nc(N3CCN(C(=O)C4COc5ccccc5O4)CC3)nc(N)c2cc1OC (stereo not given),inactive
10,CN1CCC(=C2c3ccccc3C=Cc3ccccc32)CC1,inactive
11,COc1ccc(C2CNC(=O)C2)cc1OC1CCCC1 (stereo not given),inactive
12,CN1C(C(=O)Nc2ccccn2)=C(O)c2ccccc2S1(=O)=O,inactive
13,NC(CO)C(=O)NNCc1ccc(O)c(O)c1O (stereo not given),18.7 µM (active)
14,COC(=O)Nc1nc2ccc(C(=O)c3cccs3)cc2[nH]1,0.0118 µM (active)
15,CC(C)NCC(O)c1ccc(O)c(O)c1 (stereo not given),inactive
16,Cc1cn([C@H]2C=C[C@@H](CO)O2)c(=O)[nH]c1=O,inactive
17,CCOC(=O)c1ncn2c1CN(C)C(=O)c1cc(F)ccc1-2,inactive
18,Nc1ccn([C@H]2CC[C@@H](CO)O2)c(=O)n1,inactive
19,Fc1ccc([C@@H]2CCNC[C@H]2COc2ccc3c(c2)OCO3)cc1,18.7 µM (active)
20,CCCNCC(O)COc1ccccc1C(=O)CCc1ccccc1 (stereo not given),inactive
